# PubChem BioAssay
# Values without a mark were called inactive. Calls of active or inactive are those of the source.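 How the source made its calls, unless noted: active means mean inhibition above 46.68%, the untreated control wells mean plus 3 SD; inactive means the rest.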
# Target: Nuclear receptor coactivator 1 (Homo sapiens) (UniProt Q15788)
# Test: NCOA1 GAL4-fusion reporter inhibition – cell-based, luminescence, quadruplicate, confirmation (AID 588820);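 further: 0% = DMSO wells and 100% = gossypol 36 µM treated wells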
# Conditions: HEK293 GAL4-SRC1 luciferase reporter, at 3.6 µM, stronger effect = higher value
# Chain of Nuclear receptor coactivator 1 (Homo sapiens) (Q15788 whole entry, looked up, the tested form may be a part): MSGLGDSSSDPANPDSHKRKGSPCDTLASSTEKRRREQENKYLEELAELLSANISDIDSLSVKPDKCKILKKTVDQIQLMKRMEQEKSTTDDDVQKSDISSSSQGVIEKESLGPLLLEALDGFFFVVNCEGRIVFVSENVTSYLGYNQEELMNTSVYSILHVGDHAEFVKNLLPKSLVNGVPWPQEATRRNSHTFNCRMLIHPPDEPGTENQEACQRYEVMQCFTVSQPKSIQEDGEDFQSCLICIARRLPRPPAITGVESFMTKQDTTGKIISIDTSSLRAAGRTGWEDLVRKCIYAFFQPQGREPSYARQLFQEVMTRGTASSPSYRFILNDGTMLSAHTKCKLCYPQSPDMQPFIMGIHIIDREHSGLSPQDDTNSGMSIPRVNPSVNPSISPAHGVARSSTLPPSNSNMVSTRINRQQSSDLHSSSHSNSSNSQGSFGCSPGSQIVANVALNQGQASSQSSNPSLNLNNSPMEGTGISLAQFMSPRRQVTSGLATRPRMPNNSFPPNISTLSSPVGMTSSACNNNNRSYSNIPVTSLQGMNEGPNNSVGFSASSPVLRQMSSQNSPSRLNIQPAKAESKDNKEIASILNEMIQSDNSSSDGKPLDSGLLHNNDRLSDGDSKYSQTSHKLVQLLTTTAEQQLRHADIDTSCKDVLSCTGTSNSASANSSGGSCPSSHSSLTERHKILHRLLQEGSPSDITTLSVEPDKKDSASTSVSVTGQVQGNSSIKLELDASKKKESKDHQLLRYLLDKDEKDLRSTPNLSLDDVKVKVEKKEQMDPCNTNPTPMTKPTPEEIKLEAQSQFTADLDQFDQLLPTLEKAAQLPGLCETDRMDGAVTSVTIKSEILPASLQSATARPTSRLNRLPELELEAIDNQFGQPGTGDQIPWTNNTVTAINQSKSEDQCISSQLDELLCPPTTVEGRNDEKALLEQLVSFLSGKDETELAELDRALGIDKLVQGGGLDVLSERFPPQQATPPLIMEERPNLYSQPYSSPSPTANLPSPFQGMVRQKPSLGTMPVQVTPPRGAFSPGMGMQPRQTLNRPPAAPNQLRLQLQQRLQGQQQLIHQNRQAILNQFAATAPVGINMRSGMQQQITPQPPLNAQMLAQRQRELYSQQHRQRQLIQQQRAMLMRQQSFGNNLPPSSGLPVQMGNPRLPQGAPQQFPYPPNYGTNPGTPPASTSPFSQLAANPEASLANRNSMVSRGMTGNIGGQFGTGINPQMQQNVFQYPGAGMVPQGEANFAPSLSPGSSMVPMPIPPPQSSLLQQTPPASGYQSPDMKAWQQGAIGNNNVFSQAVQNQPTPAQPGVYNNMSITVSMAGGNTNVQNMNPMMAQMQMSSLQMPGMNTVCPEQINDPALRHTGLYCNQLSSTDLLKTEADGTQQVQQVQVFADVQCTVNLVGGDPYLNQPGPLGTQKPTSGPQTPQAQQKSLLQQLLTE
row,SMILES,inhibition
1,Cc1ccc(CNc2nc(-c3cccs3)nc3ccccc23)cc1,-2.3%
2,Cc1cc(C)c(Nc2cc(S(=O)(=O)O)c(N)c3c2C(=O)c2ccccc2C3=O)c(C)c1,9.3%
3,Oc1c(C(Nc2nc3ccccc3s2)c2ccco2)ccc2cccnc12 (stereo not given),28.4%
4,Cc1cccc(C)c1NC(=O)CN(C)CC(=O)Nc1ccc(F)c(Cl)c1,4.35%
5,O=C(Nc1cccc(Br)c1)c1cc(S(=O)(=O)N2CCOCC2)cs1,-2.57%
6,COc1cccc(CNc2nc3cc(-c4ccsc4)sc3c(=O)n2C)c1OC,-0.05%
7,CC(=O)Nc1cccc(C(=O)Nc2ccc(S(=O)(=O)NC3=NCCCCC3)cc2)c1,-23%
8,Cc1sc2ncnc(N3CCC(C(=O)N(C)CC(=O)Nc4ccccc4Br)CC3)c2c1C,5.26%
9,COc1ccc(CCN2C(=O)C3C4C=CC(C3C2=O)C2C(=O)N(CCc3ccc(OC)c(OC)c3)C(=O)C42)cc1OC (stereo not given),-5.96%
10,COc1ccc2c(C#N)c3ccccn3c2c1,37.4%
11,Cc1ccc(NNC(=O)C(=O)N2CCCCC2)cc1,-16.9%
12,COc1cccc(NC(=O)CN(C)CC(=O)Nc2ccc(Cl)cc2[N+](=O)[O-])c1,26.6%
13,Cc1sc2ncnc(N3CCN(C(=O)c4ccco4)CC3)c2c1C,-0.07%
14,COc1cc(OC)c(NS(=O)(=O)c2ccc(Cl)c(C(=O)OC(C)C(=O)N3CCCC3)c2)cc1Cl (stereo not given),-10.2%
15,CC1=C(C(=O)OC2CCCCC2)C(c2ccc(C)o2)C2=C(CC(C)(C)CC2=O)N1 (stereo not given),-5.08%
16,Cc1cccc(N2CCN(S(=O)(=O)c3cc(-c4cc(C)no4)ccc3C)CC2C)c1 (stereo not given),-10.5%
17,N#CCCN(C(=O)COC(=O)c1ccc2c(=O)n3c(nc2c1)CCC3)c1ccc(F)cc1,-14.7%
18,Cc1oc(C(C)(C)C)cc1C(=O)N1CCN(c2ccc(C(F)(F)F)cn2)CC1,0.89%
19,CCN(CC(=O)Nc1c(F)cccc1F)C(=O)Cc1csc(-c2ccccc2)n1,-10.5%
20,O=C(NC1CCCCC1)c1n[nH]c2c1CCCCC2,-44.7%

row,SMILES,inhibition
1,Cc1ccc(CNc2ncnc3ccc(-c4ccc(CO)o4)cc23)o1,11.8%
2,Cc1cccc(NC(=O)CSCC(=O)N2CCN(Cc3ccc4c(c3)OCO4)CC2)c1,2.48%
3,NC(=O)c1nsc(C(=O)N(c2ccccc2F)C(C(=O)NCc2ccccc2)c2ccc(O)cc2)c1N (stereo not given),-15.1%
4,CCCc1cc(=O)oc2cc(O[C@@H]3O[C@H](CO)[C@@H](O)[C@H](O)[C@H]3O)ccc12,-9.52%
5,CCN(CC)S(=O)(=O)c1ccc(N2CCOCC2)c(NC(=O)c2cc(-c3ccccn3)nc3ccccc23)c1,-32%
6,C=C1CCC[C@]2(C)C[C@H]3OC(=O)C(CN4CC(C)OC(C)C4)[C@H]3C[C@@H]12 (stereo not given in full),-0.94%
7,O=C(O)CC1S/C(=N\N=C2CCCCCC2)N(c2ccccc2)C1=O (stereo not given),-22.2%
8,O=c1[nH]cnc2sc3c(c12)CCCCC3,-0.67%
9,CSc1sc(C(=O)NC(=O)NCc2cccnc2)c(C)c1-c1ccon1,3.32%
10,COc1ccc(NC(=O)c2ccccc2Cl)cc1NC(=O)CN1CCOCC1,-11.8%
11,COc1ccc(-n2cnc(N)c2C(=O)c2cccc([N+](=O)[O-])c2)cc1,38.1%
12,O=C(Nc1ccccc1)c1ccc(S(=O)(=O)NCc2cccnc2)cc1,-8.68%
13,COc1cccc(/C=N/NC(=O)CNC(=O)C2COc3ccccc3O2)c1O (stereo not given),21.7%
14,CC(=O)c1cn(CC(=O)Nc2cccc(C)c2C)c2ccccc12,-15.8%
15,CN(C(=O)c1cccc(NC(=O)Cc2ccc(NC(=O)C3CCCN(C(=O)CCc4ccccc4)C3)cc2)c1)C1CCCC1 (stereo not given),-3.52%
16,CC(=O)c1ccc(S(=O)(=O)N2CCN(CCOc3ccc(Br)cc3)CC2)cc1,2.32%
17,C=C1C(=O)O[C@@]23[C@H]1CC[C@@H](C)[C@@H]2CC[C@@]1(C)O[C@@H]31,1.63%
18,CCOP(=O)(OCC)C(NC(=O)c1cccs1)c1ccccc1 (stereo not given),-44.8%
19,CCCCCOc1ccc(/C=C/c2c([N+](=O)[O-])c(=O)n(C)c(=O)n2C)cc1,23.6%
20,Cc1cc(NC(=O)C(Cl)c2ccccc2)no1 (stereo not given),-11.5%

# Tested on: not listed separately
# Test: repression of VP16-driven luciferase reporter – cell-based, luminescence, high throughput, counter-screen for SRC1 inhibitor project (AID 588824; in the data active means inhibition above about 25%)
# Conditions: cell-based VP16 transactivation luciferase luminescence; at 3.6 µM; stronger effect = higher value
row,SMILES,inhibition
1,Cc1ccc(CNc2nc(-c3cccs3)nc3ccccc23)cc1,14.8%
2,Cc1cc(C)c(Nc2cc(S(=O)(=O)O)c(N)c3c2C(=O)c2ccccc2C3=O)c(C)c1,8.52%
3,Oc1c(C(Nc2nc3ccccc3s2)c2ccco2)ccc2cccnc12 (stereo not given),29.8% (active)
4,Cc1cccc(C)c1NC(=O)CN(C)CC(=O)Nc1ccc(F)c(Cl)c1,11.2%
5,O=C(Nc1cccc(Br)c1)c1cc(S(=O)(=O)N2CCOCC2)cs1,-2.73%
6,COc1cccc(CNc2nc3cc(-c4ccsc4)sc3c(=O)n2C)c1OC,25.6% (active)
7,CC(=O)Nc1cccc(C(=O)Nc2ccc(S(=O)(=O)NC3=NCCCCC3)cc2)c1,-8.18%
8,Cc1sc2ncnc(N3CCC(C(=O)N(C)CC(=O)Nc4ccccc4Br)CC3)c2c1C,13.3%
9,COc1ccc(CCN2C(=O)C3C4C=CC(C3C2=O)C2C(=O)N(CCc3ccc(OC)c(OC)c3)C(=O)C42)cc1OC (stereo not given),11.5%
10,COc1ccc2c(C#N)c3ccccn3c2c1,7.81%
11,Cc1ccc(NNC(=O)C(=O)N2CCCCC2)cc1,11.6%
12,COc1cccc(NC(=O)CN(C)CC(=O)Nc2ccc(Cl)cc2[N+](=O)[O-])c1,14.7%
13,Cc1sc2ncnc(N3CCN(C(=O)c4ccco4)CC3)c2c1C,7.79%
14,COc1cc(OC)c(NS(=O)(=O)c2ccc(Cl)c(C(=O)OC(C)C(=O)N3CCCC3)c2)cc1Cl (stereo not given),10.7%
15,CC1=C(C(=O)OC2CCCCC2)C(c2ccc(C)o2)C2=C(CC(C)(C)CC2=O)N1 (stereo not given),4.47%
16,Cc1cccc(N2CCN(S(=O)(=O)c3cc(-c4cc(C)no4)ccc3C)CC2C)c1 (stereo not given),33.8% (active)
17,N#CCCN(C(=O)COC(=O)c1ccc2c(=O)n3c(nc2c1)CCC3)c1ccc(F)cc1,2.54%
18,Cc1oc(C(C)(C)C)cc1C(=O)N1CCN(c2ccc(C(F)(F)F)cn2)CC1,15.2%
19,CCN(CC(=O)Nc1c(F)cccc1F)C(=O)Cc1csc(-c2ccccc2)n1,-7.28%
20,O=C(NC1CCCCC1)c1n[nH]c2c1CCCCC2,-18.1%

row,SMILES,inhibition
1,Cc1ccc(CNc2ncnc3ccc(-c4ccc(CO)o4)cc23)o1,14.7%
2,Cc1cccc(NC(=O)CSCC(=O)N2CCN(Cc3ccc4c(c3)OCO4)CC2)c1,1.12%
3,NC(=O)c1nsc(C(=O)N(c2ccccc2F)C(C(=O)NCc2ccccc2)c2ccc(O)cc2)c1N (stereo not given),2.13%
4,CCCc1cc(=O)oc2cc(O[C@@H]3O[C@H](CO)[C@@H](O)[C@H](O)[C@H]3O)ccc12,-11.7%
5,CCN(CC)S(=O)(=O)c1ccc(N2CCOCC2)c(NC(=O)c2cc(-c3ccccn3)nc3ccccc23)c1,-1.24%
6,C=C1CCC[C@]2(C)C[C@H]3OC(=O)C(CN4CC(C)OC(C)C4)[C@H]3C[C@@H]12 (stereo not given in full),2.96%
7,O=C(O)CC1S/C(=N\N=C2CCCCCC2)N(c2ccccc2)C1=O (stereo not given),-9.41%
8,O=c1[nH]cnc2sc3c(c12)CCCCC3,-2.41%
9,CSc1sc(C(=O)NC(=O)NCc2cccnc2)c(C)c1-c1ccon1,1.48%
10,COc1ccc(NC(=O)c2ccccc2Cl)cc1NC(=O)CN1CCOCC1,-7.93%
11,COc1ccc(-n2cnc(N)c2C(=O)c2cccc([N+](=O)[O-])c2)cc1,18.6%
12,O=C(Nc1ccccc1)c1ccc(S(=O)(=O)NCc2cccnc2)cc1,0.28%
13,COc1cccc(/C=N/NC(=O)CNC(=O)C2COc3ccccc3O2)c1O (stereo not given),8.91%
14,CC(=O)c1cn(CC(=O)Nc2cccc(C)c2C)c2ccccc12,13%
15,CN(C(=O)c1cccc(NC(=O)Cc2ccc(NC(=O)C3CCCN(C(=O)CCc4ccccc4)C3)cc2)c1)C1CCCC1 (stereo not given),19.6%
16,CC(=O)c1ccc(S(=O)(=O)N2CCN(CCOc3ccc(Br)cc3)CC2)cc1,25.4% (active)
17,C=C1C(=O)O[C@@]23[C@H]1CC[C@@H](C)[C@@H]2CC[C@@]1(C)O[C@@H]31,7.69%
18,CCOP(=O)(OCC)C(NC(=O)c1cccs1)c1ccccc1 (stereo not given),-3.21%
19,CCCCCOc1ccc(/C=C/c2c([N+](=O)[O-])c(=O)n(C)c(=O)n2C)cc1,22.4%
20,Cc1cc(NC(=O)C(Cl)c2ccccc2)no1 (stereo not given),3.89%
